Consider 21 compounds from PubChem BioAssay (EPA / NIEHS).

SMILES strings stand for the structures. Calls of active or inactive are those of the source. How the source made its calls: active means hit-call score of the fitted dose curve at least 0.9, where 1 is the maximum; inactive means score below 0.9.

A short description of assay [1]: APR_HepG2_CellCycleArrest_24hr: Apredica 24-hour HepG2 Assay for Cell Cycle Arrest (AID 2282905).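 Further: cell cycle arrest scored as ratio of 2N to 4N nuclear DNA content.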 The settings on record: imaging, actives raise or lower the signal. Summed up: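 HepG2, 24 hr dosing, 10-pt 0.39–200 uM in duplicate, 0.5% DMSO. Fixed 3.7% formaldehyde, permeabilized 0.5% Triton X-100, Hoechst 33342 2 ug/mL. Imaged 20x; nuclear DNA content quantified; bidirectional fit vs DMSO.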

The nature of assay [2]: APR_HepG2_NuclearSize_24hr: Apredica 24-hour HepG2 Assay for Nuclear Size (AID 2282907). The note with it: high-content imaging, actives raise or lower the signal. Summed up: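 HepG2, 24 hr dosing, 10-pt 0.39–200 uM, duplicates, 0.5% DMSO final; 3.7% formaldehyde fix, 0.5% Triton X-100; Hoechst 33342 nuclear stain; ArrayScan HCS, Cell Cycle analysis → nuclear size; bidirectional fit vs DMSO.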

The nature of assay [3]: APR_HepG2_CellLoss_24hr: Apredica 24-hour HepG2 Assay for Cell Loss (AID 2282908).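 On AC50: fit in both directions so a hit may be cell loss or gain.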 The note with it: high-content imaging. Summed up: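 10-pt dose, 0.39–200 uM, n=2/plate; DMSO 0.5% v/v final as negative control. Fix 3.7% formaldehyde 30 min RT, permeabilize 0.5% Triton X-100, stain Hoechst 33342 2 ug/mL, image 20x. Nuclear count, bidirectional fit vs DMSO.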
Assay [4] is described as follows: APR_HepG2_MicrotubuleCSK_24hr: Apredica 24-hour HepG2 Assay for Microtubule CSK Stabilty (AID 2282909). The settings on record: HepG2 microtubule cytoskeleton imaging, actives raise or lower the signal. The method in brief:
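Human liver HepG2, 24 h dosing, 0.39–200 uM ×10 conc, dup, 0.5% DMSO. 3.7% formaldehyde fix, 0.5% Triton perm, anti-alpha-tubulin (1:200)/Cy5 secondary + Hoechst. HCS imaging, 6 fields/well; gain/loss fit vs DMSO.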

Assay [5] can be described thus: APR_HepG2_MitoticArrest_24hr: Apredica 24-hour HepG2 Assay for Mitotic Arrest (AID 2282910). The settings on record: high-content imaging, actives raise or lower the signal. The method in brief: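 HepG2 human liver cells were exposed to compounds at 0.39–200 uM (10 concentrations, duplicate) in 0.5% v/v DMSO for 24 hr, then fixed and immunostained for phospho-histone H3 with Hoechst 33342. Mitotic arrest came from HCS fluorescent imaging, fitted bidirectionally against DMSO.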

Assay [6] can be described thus: APR_HepG2_MitoMembPot_24hr: Apredica 24-hour HepG2 Assay for Mitochondrial Membrane Potential (AID 2282911). The note with it: imaging, actives raise or lower the signal. Summed up: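 Cells are dosed for 24 hr across 0.39 to 200 uM with solvent held at 0.5% DMSO. They are then stained with 250 nM MitoTracker Red CMXRos for 30 min, fixed in 3.7% formaldehyde and imaged.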

Assay [7] in a line: APR_HepG2_MitoMass_24hr: Apredica 24-hour HepG2 Assay for Mitochondrial Mass (AID 2282912). The settings on record: high-content imaging, actives raise or lower the signal. The method in brief:
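Mitochondrial mass is read as MitoTracker Red fluorescence intensity from automated imaging, with bidirectional curve fitting relative to DMSO. HepG2 cells received compound (0.39–200 uM, 0.5% DMSO final) for 24 hr and were dye-loaded (250 nM, 30 min) before formaldehyde fixation.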

The nature of assay [8]: APR_HepG2_CellCycleArrest_72hr: Apredica 72-hour HepG2 Assay for Cell Cycle Arrest (AID 2282914). The note with it: high-content imaging, actives raise or lower the signal. Summed up: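 Read-out is Hoechst-stained nuclear DNA content measured by automated fluorescence imaging (20x, six images per well), fitted in both directions relative to DMSO. Human HepG2 liver cells received 0.39–200 uM compound for 72 hr at 0.5% v/v DMSO.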

The nature of assay [9]: APR_HepG2_CellLoss_72hr: Apredica 72-hour HepG2 Assay for Cell Loss (AID 2282915). The settings on record: high-content imaging. Summed up:
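HepG2 cells were exposed for 72 hr to compounds at 0.39–200 uM (ten concentrations, duplicate) in 0.5% v/v final DMSO. Nuclei were stained with Hoechst 33342 after 3.7% formaldehyde fixation, imaged at 20x, and counted; fits bidirectional versus DMSO.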

Assay [10] can be described thus: APR_HepG2_p53Act_24hr: Apredica 24-hour HepG2 Assay for p53 Activation (AID 2282913).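 Further: p53 protein immunofluorescence averaged per cell in HepG2 with Hoechst nuclei.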 The settings on record: high-content imaging, actives raise or lower the signal. Summed up: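 Human HepG2 liver cells; 24 hr cpd treatment, 0.39–200 uM, 0.5% DMSO final. Fixed in 3.7% formaldehyde, permeabilized with 0.5% Triton X-100, stained with anti-p53/Cy5 plus Hoechst 33342. Six images per well at 20x; gain or loss vs DMSO.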

For the compound `Cc1cc(SC2=C(O)C[C@@](CCc3ccc(N)cc3)(C(C)C)OC2=O)c(C(C)(C)C)cc1CO`, the compound was classed as inactive in assay [1], in [2], in assay [3], in [4], in assay [5] and in assay [7]. Moreover, the compound was classed as inactive in [8] and in assay [9]. Besides, the AC50 (commonly the concentration at which the activity in the assay is half-maximal) in [6] is 0.0797 µM (active).
As to `O=C(O)CN(CC(=O)O)CC(=O)O`, the compound was classed as inactive in assay [1], in assay [2], in assay [3], in assay [4], in assay [5] and in assay [6]. In addition, the compound was called inactive in assay [7], in assay [10], in assay [8] and in [9].
Regarding `CCCCCCCCCCCCCCCCO`, the compound was called inactive in assay [1], in [2], in assay [3], in [4], in assay [5] and in assay [6]. The call in [7], in assay [8] and in assay [9] was inactive.
In the case of `CCCCCCCCCCCCCCOS(=O)(=O)O`, the half-maximal activity concentration (AC50) in assay [1] is 110 µM (active); in assay [3], 117 µM (active); in [5], 109 µM (active); in [9], 110 µM (active). Moreover, the outcome in [2], in [4], in assay [6], in assay [7] and in assay [8] was inactive.
For `O=C(O)CC(O)(CC(=O)O)C(=O)O`, the compound was classed as inactive in assay [1], in assay [2], in [3], in [4], in assay [5] and in [6]. In addition, the call in assay [7], in assay [8] and in assay [9] was inactive.
For the compound `CC(C)(O)c1ccc(CNC(=O)c2cccnc2Oc2ccc(F)cc2)cc1`, the call in [1], in [2], in [3], in [4], in assay [5] and in [6] was inactive. Further, the call in assay [7], in assay [10], in [8] and in assay [9] was inactive.
With `COC(=O)CCCC(=O)OC`, the result in assay [1], in assay [2], in [3], in assay [4], in assay [5] and in assay [6] was inactive. For the same compound, the compound was classed as inactive in assay [7], in assay [8] and in assay [9].
Take `O=C(N[C@@H](c1ccccc1)[C@@H]1CCCCN1)c1cccc(C(F)(F)F)c1Cl`: the AC50 in [1] was 18.7 µM (active); in assay [2] it was 17.4 µM (active); in assay [3] it was 21.7 µM (active); in assay [4], 11.4 µM (active); in assay [5], 12.6 µM (active); in assay [7], 12.6 µM (active). Besides, in assay [9], the half-maximal activity concentration (AC50) is 15.2 µM (active). Further, the outcome in assay [6] and in [8] was inactive.
For `Cn1cnc2c1c(=O)[nH]c(=O)n2C`, the compound was classed as inactive in assay [1], in [2], in [3], in [4], in assay [5] and in [6]. In addition, the call in assay [7], in assay [8] and in assay [9] was inactive.
For the compound `Cc1cn([C@H]2C=C[C@@H](CO)O2)c(=O)[nH]c1=O`, the outcome in assay [1], in assay [2], in assay [3], in assay [4], in assay [5] and in assay [6] was inactive. In addition, the compound was called inactive in [7], in assay [8] and in assay [9].
In the case of `c1ccc2occc2c1`, the compound was classed as inactive in assay [1], in [2], in assay [3], in assay [4], in assay [5] and in [6]. Moreover, the compound was called inactive in assay [7], in assay [10], in assay [8] and in [9].
As for `CC(C)c1cccc(C(C)C)c1`, the outcome in assay [1], in assay [2], in [3], in assay [4], in assay [5] and in assay [6] was inactive. For the same compound, the result in assay [7], in assay [8] and in assay [9] was inactive.
Consider `O=C1OC(c2ccc(O)cc2)(c2ccc(O)cc2)c2ccccc21`, for which the AC50 was 81.1 µM (active) in [1]; 90.7 µM (active) in assay [3]; 61.4 µM (active) in assay [5]; 92.7 µM (active) in assay [7]; 55.9 µM (active) in assay [8]; 102 µM (active) in assay [9]. The result in assay [2], in assay [4] and in [6] was inactive.
In the case of `CC(=O)S[C@H](C(=O)N[C@H]1Cc2ccccc2[C@H]2CCC[C@@H](C(=O)O)N2C1=O)C(C)C`, the call in assay [1], in [2], in assay [3], in assay [4], in [5] and in assay [6] was inactive. For the same compound, the outcome in assay [7], in assay [10], in [8] and in [9] was inactive.
`COc1ccc(OC(F)(F)F)cc1CN[C@H]1CCCN[C@H]1c1ccccc1`: the AC50 in [1] was 29.2 µM (active); in [2] it was 33.4 µM (active); in assay [3], 45.8 µM (active); in assay [5], 39.5 µM (active); in [7] it was 66.7 µM (active); in assay [9], 27.5 µM (active). The compound was classed as inactive in assay [4], in [6] and in [8].
In the case of `CC(C)COC(=O)CCCCC(=O)OCC(C)C`, the call in assay [1], in assay [2], in assay [3], in [4], in assay [5] and in [6] was inactive. Besides, the compound was classed as inactive in assay [7], in assay [8] and in [9].
Consider `CC(=O)[C@@]1(O)CC[C@H]2[C@@H]3CCC4=CC(=O)CC[C@]4(C)[C@H]3CC[C@@]21C`, for which the compound was classed as inactive in assay [1], in assay [2], in assay [3], in [4], in assay [5] and in assay [6]. In addition, the call in [7], in assay [8] and in assay [9] was inactive.
Regarding `N[C@@H](Cc1c[nH]c2ccccc12)C(=O)O`, the call in assay [1], in [2], in assay [3], in [4], in assay [5] and in [6] was inactive. Moreover, the compound was called inactive in [7], in [8] and in assay [9].
With `CC(C)c1cccc(C(C)C)c1NC(=O)NS(=O)(=O)c1cc(C(C)(C)O)co1`, the call in assay [1], in [2], in assay [3], in assay [4], in assay [5] and in assay [6] was inactive. For the same compound, the outcome in assay [7], in assay [8] and in assay [9] was inactive.
In the case of `CC(=O)CC(c1ccccc1)c1c(O)c2ccccc2oc1=O` (stereo not drawn), the compound was classed as inactive in [1], in assay [2], in [3], in assay [4], in assay [5] and in assay [6]. Besides, the compound was classed as inactive in [7], in assay [8] and in assay [9].
With `CCCCC(CC)COC(=O)CCCCCCCC(=O)OCC(CC)CCCC` (stereo not drawn), the compound was called inactive in [1], in assay [2], in [3], in assay [4], in assay [5] and in assay [6]. Moreover, the compound was called inactive in assay [7], in assay [8] and in assay [9].
